The structures appear in SMILES notation. A number with no mark means an inactive call. No rule for the calls is given here.

In this experiment the target is Pantothenate synthetase (Mycobacterium tuberculosis (strain ATCC 25618 / H37Rv)) (UniProt P9WIL5). As to the kind of experiment: Recombinant Mtb pantothenate synthetase (PanC) inhibitors, coupled enzyme, confirmatory (AID 375).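 Also: 0% = full reaction with vehicle and 100% = no enzyme background.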 The following applies: coupled enzyme assay; at 10 µM, stronger effect = higher value.
Sequence of Pantothenate synthetase (Mycobacterium tuberculosis (strain ATCC 25618 / H37Rv)) (P9WIL5 whole entry, looked up): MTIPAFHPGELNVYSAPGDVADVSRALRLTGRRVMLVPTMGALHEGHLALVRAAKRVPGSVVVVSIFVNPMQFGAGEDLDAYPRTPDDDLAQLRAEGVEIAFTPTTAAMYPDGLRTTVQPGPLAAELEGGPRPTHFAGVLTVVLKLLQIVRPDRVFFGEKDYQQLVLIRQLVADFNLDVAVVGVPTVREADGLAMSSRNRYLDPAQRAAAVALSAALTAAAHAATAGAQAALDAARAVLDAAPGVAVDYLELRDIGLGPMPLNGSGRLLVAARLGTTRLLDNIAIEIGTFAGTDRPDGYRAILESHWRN
Take `CNc1ccc(C(O)(C(F)(F)F)C(F)(F)F)cc1C(O)(C(F)(F)F)C(F)(F)F`: the inhibition – broadly, how much of the control response was suppressed – is 0%.
For `O=C1c2cccnc2C(O)N1Cc1ccc(F)cc1` (stereo not given), the inhibition was 9%.
`COc1ccc(C2NC(c3ccc(OC)c(OC)c3OC)C(C)C(=O)C2C)c(OC)c1OC` (stereo not given): the inhibition was 0%.
Turning to `CCOC(=O)c1c(NC(=O)c2cccs2)sc2c1CCN(C(=O)OCC)C2`, the inhibition was 0%.
The same measure for `CC(=O)c1cccc(NC(=O)NCc2ccco2)c1`: 0%; for `COC(=O)Cc1c(C)nc2nc(-c3ccco3)[nH]n2c1=O`: 2%.
Take `O=C(CSc1nc2ncccc2[nH]1)Nc1ccc2c(c1)OCCO2`: the inhibition is 0%.
As to `Cc1ccsc1C(C(=O)NC1CCCCC1)N(C(=O)Cc1cccs1)C1CC1` (stereo not given), the inhibition is 0%.
With `Cc1nc(NS(=O)(=O)c2ccccc2)sc1NC(=O)OC(C)C`, the inhibition was 0%.
Take `Cc1n[nH]c(C)c1N1C(=O)c2cccc3cc(Br)cc(c23)C1=O`: the inhibition was 6%.
As to `OC(CCCN1CCC(O)(c2ccc(Cl)cc2)CC1)c1ccc(F)cc1` (stereo not given), the inhibition is 5%.
Regarding `CCOC(=O)C1CCCN(C(=O)c2cc3c(-c4cccc(OC)c4)nn(C)c3s2)C1` (stereo not given), the inhibition was 0%.
On to `CCn1c(CSc2nnc(-c3cccnc3)n2-c2ccccc2C)nc2cc(C(=O)O)ccc21`, for which the inhibition was 0%.
As for `CCc1[nH]nc2c1C(c1cccc(OC(=O)N3CCOCC3)c1)C(C#N)=C(N)O2` (stereo not given), the inhibition was 1%.
Consider `COc1cccc(N2CCN(Cc3nc(N)nc(Nc4ccccc4OC)n3)CC2)c1`, for which the inhibition was 0%.
Take `CCCC(C)C1C(C#N)=C(N)Oc2cc(C)oc(=O)c21` (stereo not given): the inhibition is 1%.
Take `Cc1cccc(OCC(=O)N2CCC(c3ccccc3)C2)c1` (stereo not given): the inhibition was 3%.
Consider `CC(=O)c1c(C)nn(CC(O)COc2ccc3c(c2)CCC3)c1C` (stereo not given), for which the inhibition is 0%.
As to `c1ccc(OCCCn2nnc(-c3cccnc3)n2)cc1`, the inhibition was 3%.
As to `CNC(=O)Oc1ccc2c(c1)[C@]1(C)CCN(C)[C@@H]1N2C`, the inhibition is 4%.
Take `Cc1occc1C(=O)Nc1cccc2ccccc12`: the inhibition was 0%.
The result for `CN(C)/C=C(\C#N)c1nc2ccccc2[nH]1` reads 0%; that for `CCCN(CCC)S(=O)(=O)c1ccc(C(=O)O)cc1`, 0%; that for `CCC(=O)N1CCc2cc(S(=O)(=O)CCC(=O)Nc3c(C)n(C)n(-c4ccccc4)c3=O)ccc21`, 7%.
For `CC(C)c1ccc(S(=O)(=O)N2CCN(C(=O)c3cccc(F)c3)CC2)cc1`, the inhibition was 8%.
The result for `CC(=O)N1CCN(S(=O)(=O)c2ccc(S(=O)(=O)NCC(C)C)cc2)CC1` reads 5%; that for `Cn1c(=O)n(CCN2CCOCC2)c(=O)c2c1nc1n2CCN1c1ccccc1`, 2%.
The result for `COc1ccc(S(=O)(=O)N2CCN(CC(=O)Nc3ccc(F)c(F)c3)CC2)cc1` reads 7%; that for `COCCCN1C(=O)C(O)=C(C(C)=O)C1c1ccccn1` (stereo not given), 3%; that for `Cc1ccnc(NC(=O)Nc2ccc(F)cc2)c1`, 0%.
For the compound `COc1ccc(NC(=O)CC2Oc3ccccc3NC2=O)cc1` (stereo not given), the inhibition is 0%.
As to `O=C(CCCN1CCC(O)(c2ccc(Cl)cc2)CC1)c1ccc(F)cc1`, the inhibition was 0%.
As to `Cc1ccc(CCP(=O)(O)CN2CCOCC2)cn1`, the inhibition was 0%.
`CC1CCCC(C)N1CCNC(=O)C1CCN(S(=O)(=O)N2CCCCC2)CC1` (stereo not given): the inhibition was 3%.
The result for `CC1(C)CC(=O)C=C(Nc2ccc(F)cc2)C1` reads 0%; that for `COc1ccc(C)cc1NC(=O)CN(Cc1nnc(-c2ccc(Cl)cc2)o1)C1CCCC1`, 0%; that for `CS(=O)(=O)N1CCN(C(=O)c2ccc(-c3ccccc3)cc2)CC1`, 9%.
On to `COC(=O)Nc1nnc(CCc2ccccc2)s1`, for which the inhibition was 2%.
For `CN1CCN(C(=O)C2(NC(=O)Nc3cccc(F)c3)CCCCC2)CC1`, the inhibition was 0%.
`Nc1nc2n(n1)C(c1cccc(Br)c1)CC(c1ccccc1)N2` (stereo not given): the inhibition is 0%.
